From PubChem
Most compounds without a hit are left out; they make up all but 5.9% or so of the library.
DAX1 inh: DAX1 (NR0B1) inhibitors, primary screen, cell-based, HEK293, Gal4-DAX1, luciferase luminescence | hit rate 0.99% among 340,000 | AID 504766, 2011 | HEK293 Gal4-DAX1 luciferase reporter | inhibition, % at 6.75 µM;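 active means inhibition above the mean over all tested compounds plus 3 SD, cut at about 4.2% in these data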;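 further: 0% = DAX1-transfected cells with DMSO and 100% = empty-vector control cells with DMSO; inhibition shows as a rise in luminescence from relieved DAX1 repression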
Target sequence (P51843 207-470 limits assumed): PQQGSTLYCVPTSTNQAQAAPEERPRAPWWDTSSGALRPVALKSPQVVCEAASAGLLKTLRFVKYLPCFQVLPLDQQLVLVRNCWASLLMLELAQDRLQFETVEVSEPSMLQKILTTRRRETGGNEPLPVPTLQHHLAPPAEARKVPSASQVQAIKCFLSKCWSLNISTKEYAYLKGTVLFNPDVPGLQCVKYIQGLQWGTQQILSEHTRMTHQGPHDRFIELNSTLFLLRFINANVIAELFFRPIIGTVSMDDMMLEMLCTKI
FXN GAA850 act: FXN promoter activators, primary screen, cell-based, luciferase luminescence, HEK293 lucGAA850; HEK293 lucGAA850 FXN promoter luciferase reporter, 24 h; percent of 10 µM SAHA response; AID 540364, 2011; hit rate 0.56% among 360,000; activation, % at 6 µM;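 active means activation above the average of all compounds screened plus 3 SD, cutoff fixed separately per campaign, cut at about 7.5% in these data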;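 further: 0% = DMSO wells and 100% = 10 µM SAHA wells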
HSP90 refold inh: HSP90 inhibitors, primary screen, cell lysate, luminescence | hit rate 0.91% among 290,000 | AID 1789, 2009 | Rabbit reticulocyte lysate, luciferase refolding luminescence, 3 h | Heat shock protein HSP 90 (rabbit reticulocyte lysate; luciferase refolding) | inhibition, % at 5.6 µM;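 active means inhibition above the screen-wide mean plus 3 SD, computed separately per campaign, cut at about 16% in these data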;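 further: 0% = DMSO wells and 100% = 60 µM geldanamycin wells; inhibitors lower the luminescence because luciferase stays unfolded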
AHR activator: AHR activators, primary screen, cell-based, luminescence, luciferase reporter, human | hit rate 2.5% among 320,000 | AHR-responsive luciferase reporter cells | activation, % at 5 µM | AID 2796, 2010 | Aryl hydrocarbon receptor (Homo sapiens), P35869; in the data active means activation above about 47%;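 further: 0% = vehicle wells and 100% = reference agonist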
HSF-1 act: HSF-1 activators, primary screen, NIH3T3-HGL cells, MG132 stress, luminescence, single point. NIH3T3-HGL HSF-1 luciferase reporter, 8 h; 100% = twice DMSO control signal. activation, % at 9 µM. hit rate 1.7% among 300,000. AID 504408, 2011;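 active means mean replicate activation of at least 50% with a set share of replicates each reaching 50%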;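 further: 0% = median of the neutral control wells and 100% = twice that signal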
HSF1 inh: HSF1 inhibitors in luciferase reporter cells, primary screen, cell-based, NIH3T3, luminescence. NIH3T3-HGL HSE-luciferase, MG132-induced, luminescence 8 h; active compounds read low. activity change, negative = inhibition, % at 7.5 µM (by protocol). hit rate 0.77% among 300,000;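 active means more than half of replicate wells show activity change below -50%, luminescence cut by over half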;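 further: luciferase reports HSF-1 transcriptional activity via heat shock element; 0% = median of DMSO wells and -100% = zero luminescence signal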
* = called active by the depositor; . = no result given.

SMILES	DAX1 inh	FXN GAA850 act	HSP90 refold inh	AHR activator	HSF-1 act	HSF1 inh
COc1ccc(NC(=O)Cc2ccccc2)cn1	-1	1	-1	3	1	2
O=C(Nc1ccccn1)C1COc2ccccc2O1 (stereo unspecified)	2	5	0	0	7	0
COC(=O)C1CCN(C(=O)c2sc3nc(-c4ccccc4)cn3c2C)CC1	1	0	3	-1	-78	-72*
O=C(c1ccc(OC2CCN(CCc3ccccc3)CC2)cc1)N1CCCC(O)C1 (stereo unspecified)	0	3	-2	-1	7	-1
CCCn1c(=N)c(C#N)cc2c(=O)n3ccccc3nc21	2	3	-3	85*	10	-5
O=C(COC(=O)COc1ccc(Cl)cc1Cl)Nc1cccnc1Cl	-2	4	3	1	63*	13
O=C(/C=C/c1cccs1)Nc1nncs1	2	2	0	30	1	7
CCOc1ccc(CCNC(=O)COC(=O)Cn2nc(C)c([N+](=O)[O-])c2C)cc1OCC	3	0	.	0	-5	1
O=C(O)c1ccccc1SCCS(=O)(=O)c1ccc(Cl)cc1Cl	1	0	-2	0	-6	-8
CS(=O)(=O)c1ccc(NC(=O)CCN2C(=O)C3CCCCC3C2=O)cc1 (stereo unspecified)	2	0	.	-3	2	-2
COC(=O)c1ccc(NC(=O)c2cnc3scc(C)n3c2=O)cc1	.	.	6	-2	-6	-2
CC(=O)Nc1cc(C(=O)N(C)Cc2ccco2)ccc1Sc1ccc(C)cc1	0	1	-6	0	-85	-81*
Cc1sc(NC(=O)c2c(F)cccc2F)nc1-c1ccccc1	-2	2	0	65*	17	13
CNC(=O)c1[nH]cnc1C(=O)Nc1cccc(OC)c1	0	3	-3	57*	1	-8
Cc1onc(-c2ccccc2)c1CNC(=O)C1COc2ccccc2O1 (stereo unspecified)	4.6*	1	2	2	6	0
c1ccc(-c2ccc(C3=Nn4c(nnc4-c4cc(-c5ccccc5)n[nH]4)SC3)cc2)cc1	1	4	-1	31	14	-3
COc1cccc(/C=C(\C#N)c2nc3ccccc3[nH]2)c1OCC(=O)O	4	4	4	19	-71	-64*
CCN1C(=O)/C(=C/C=C2/Sc3ccc4ccccc4c3N2CCO)SC1=S	-1	4	1	10	-2	-3
Cc1cc2cc(CCNC(=O)C(=O)c3c[nH]c4ccccc34)c(=O)[nH]c2cc1C	-2	-3	4	8	-65	-63*
COc1cc(/C=C(/C#N)C(=O)c2c(C)[nH]c3ccccc23)ccc1OCC#N	2	4	5	9	68*	42
CC1CCN(C(=O)CSc2nc(=O)n3ccccc3n2)CC1	0	2	.	-1	-6	-3
COc1ccc(CCNC(=O)CSc2nc(=O)n3cccc(C)c3n2)cc1OC	0	-1	.	6	10	-6
O=C(Nc1nc(-c2ccccc2)cs1)Nc1ccc(F)cc1F	4.7*	1	-3	-6	10	0
Cc1ccc(CNC(=O)c2cccc(OCc3c(C)noc3C)c2)cc1	6.8*	-1	0	1	2	6
CCOc1ccc(NC(=O)Cn2nnc(C(=O)NCc3ccco3)c2N)cc1	2	0	-1	0	56*	27
O=C1/C(=C\Nc2ccc(OC(F)(F)F)cc2)CCN1c1ncccn1	0	0	0	6	-3	-1
Cc1cccc(N2C(=O)CC(N3CCC(c4nc5ccccc5[nH]4)CC3)C2=O)c1 (stereo unspecified)	0	-1	4	1	-6	-3
Cc1cnc(C(=O)NC2CC(C)(C)Cc3c2cnn3-c2ccccc2)cn1 (stereo unspecified)	0	2	-3	-3	33	9
